Screens as filed in PubChem.
A selection: hits, their analogues and other compounds. The true share with any hit is near 10%.
ALDH1A1 inh – qHTS Assay for Inhibitors of Aldehyde Dehydrogenase 1 (ALDH1A1); Aldehyde dehydrogenase 1A1 (Homo sapiens), P00352; 7.3% of 220,000 active; AID 1030, 2008; Potency, µM (top dose mostly 75.3 µM), for the others: at the top dose activity, negative = inhibition, most hits filed as inhibitors; Purified ALDH1A1, NADH fluorescence, propionaldehyde substrate;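 also: potency is read from the fitted curve at half-maximal effect; plate controls were no enzyme wells and a reference inhibitor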
Target sequence (P00352 whole entry, looked up): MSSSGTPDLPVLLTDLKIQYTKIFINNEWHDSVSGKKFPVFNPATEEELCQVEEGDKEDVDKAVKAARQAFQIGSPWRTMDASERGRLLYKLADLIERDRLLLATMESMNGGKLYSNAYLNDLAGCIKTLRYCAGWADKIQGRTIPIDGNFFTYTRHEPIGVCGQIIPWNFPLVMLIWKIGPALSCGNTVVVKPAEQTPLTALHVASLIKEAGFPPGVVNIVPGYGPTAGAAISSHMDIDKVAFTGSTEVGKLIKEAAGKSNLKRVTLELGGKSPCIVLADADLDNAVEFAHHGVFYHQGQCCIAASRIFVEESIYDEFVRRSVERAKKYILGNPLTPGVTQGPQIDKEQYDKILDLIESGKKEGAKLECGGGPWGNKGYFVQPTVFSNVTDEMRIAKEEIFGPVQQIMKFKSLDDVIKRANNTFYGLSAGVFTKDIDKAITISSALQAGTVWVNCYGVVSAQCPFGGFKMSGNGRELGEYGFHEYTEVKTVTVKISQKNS
LMNA splice mod – qHTS Assay for Modulators of Lamin A Splicing; HeLa LMNA splicing GFP/RFP minigene ratio, 48 h; Potency, µM (highest dose often 46.1 µM), for the others: at the top dose ratio change, negative = inhibition, actives largely listed as inhibitors; 0.01% of 200,000 active; active = well fitted inhibition curve with a large enough effect in the signal ratio, with a control signal flat, not every such curve was filed as active; inconclusive = small, poorly fitted or top-dose-only effect, or effect the other way, or a change in a side signal; the % refers to the signal ratio; also: potency is read from the fitted curve at half-maximal effect
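S3 HeLa stable clones carrying a lamin A-EGFP splicing minigene plus DsRed2 were seeded at 600 cells/well in Opti-MEM with 2% FBS, pin-dosed and incubated 48 h at 37°C. Acumen cytometry (488 nm) gave the GFP/RFP total-intensity ratio.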
Luc counter – Counterscreen for Luciferase (Kinase-Glo TM) Inhibition; Potency, µM (titrated, usually from 38.3 µM), for inactives: at the top dose activity change, negative = inhibition, hits mostly inhibitors; 0.28% of 200,000 active; Kinase-Glo luciferase, ATP luminescence, 8 min; active = well fitted inhibition curve with a large enough effect; inconclusive = small, poorly fitted or top-dose-only effect; also: potency is read from the fitted curve at half-maximal effect; nearly all actives have a fitted effect of over 60% in size
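Luminescence was the read-out, taken after 8-minute incubation at ambient temperature. Luciferase turned over luciferin with 10 uM ATP in imidazole pH 7.2 buffer containing KCl, MgCl2, Tween 20 and BSA.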
PNC inhibitor – High Content Assay for Compounds that inhibit the Assembly of the Perinucleolar Compartment. AID 2417, 2010. activity change (PNC), negative = inhibition, % at 10 µM. 3.1% of 140,000 active. PC3M PTB-GFP, PNC prevalence imaging, 16 h; active compounds read low;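 active = readout at or below -70, meaning at least 70% loss of cells showing the perinucleolar compartment, a nuclear body marking cancer cells; inconclusive = readout between -30 and a set limit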;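 also: plate controls were DMSO wells for no effect and camptothecin positive control wells for full effect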
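Compounds are pinned in duplicate onto adhered PC3M cells stably expressing GFP-tagged PTB and incubated 16 h at 37 C. Cells are then fixed, nuclei stained with Hoechst, and PNC-positive cells counted.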
IMPase cell inh – qHTS Assay for Identifying the Cell-Membrane Permeable IMPase Inhibitors; 120,000 tested, under 10 active; AID 901, 2007; inhibition (IP1 accumulation), % at 46.1 µM; Inositol monophosphatase 1 (Rattus norvegicus), P97697; CHO-M1 cells, IP1 accumulation, HTRF TR-FRET ratio; active = well fitted curve in the direction sought with a large enough effect in the signal ratio, not every such curve was filed as active; inconclusive = small, poorly fitted or top-dose-only effect, or a change in a side signal; inactive = no such curve, though single readings can be large or run the other way; the % refers to the signal ratio;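 also: cells stimulated with carbachol in lithium chloride buffer; plate controls were DMSO basal wells for no effect and reference inhibitor wells for full effect; higher means more IMPase inhibition seen as more IP1 and lower FRET ratio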
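Cellular IMPase inhibition is scored as a rise in cytosolic IP1, detected by competitive TR-FRET between d2-labelled IP1 and a europium anti-IP1 antibody. M1-expressing CHO cells were stimulated with carbachol for 30 min at 37C, with lithium (50 mM LiCl) present in the buffer.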
HPGD block – qHTS Assay for Inhibitors of HPGD (15-Hydroxyprostaglandin Dehydrogenase). 15-hydroxyprostaglandin dehydrogenase [NAD(+)] (Homo sapiens), P15428. purified HPGD, NADH fluorescence kinetic, PGE2 substrate. Potency, µM, without a hit: at the top dose activity change, negative = inhibition, usual class: inhibitors. 4.3% of 150,000 active. AID 894, 2007; also: potency is read from the fitted curve at half-maximal effect
Target sequence (P15428 whole entry, looked up): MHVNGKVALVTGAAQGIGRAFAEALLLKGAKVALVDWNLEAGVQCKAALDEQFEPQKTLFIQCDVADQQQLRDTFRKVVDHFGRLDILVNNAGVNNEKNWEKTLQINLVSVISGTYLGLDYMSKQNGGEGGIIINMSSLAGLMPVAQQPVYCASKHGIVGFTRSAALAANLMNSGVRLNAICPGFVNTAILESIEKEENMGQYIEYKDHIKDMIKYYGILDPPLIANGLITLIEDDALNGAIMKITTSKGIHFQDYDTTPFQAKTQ
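NADH formation kinetics: reaction with 30 uM PGE2 and 1 mM NAD+ (final), 20 nM enzyme, Tris-HCl pH 8 with Tween 20, after 15 min compound preincubation at room temperature. Fluorescence change, last versus first of five reads.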
* hit, by the source's call; ? = inconclusive; nt = not tested or not shown; [ ] = remark or other dose. Unless noted, calls follow the shape of the dose curve; as a rule, active = well fitted inhibition curve with a large enough effect (not every such curve was filed as active); inconclusive = small, poorly fitted or top-dose-only effect, or another doubt; inactive = no such curve, though single readings can be large or run the other way. Unless noted, % is scaled to controls: 0 for no effect and ±100 for the full control effect.

SMILES	ALDH1A1 inh	LMNA splice mod	Luc counter	PNC inhibitor	IMPase cell inh	HPGD block
CCC(C)NC(=O)c1ccc2c(c1)N=C(C)c1cc(C)ccc1S2 (centres undefined)	nt	nt	nt	nt	3	nt
O=C(Oc1oc(-c2ccco2)nc1C=Nc1ccccc1)c1ccoc1	?	9%	-5%	?	2	5µM*
O=C(O)c1ccc(N2Cc3ccccc3C2)cc1O	28µM*	4%	?	1	5	16µM*
Cc1ccccc1N1CCN(C(=S)c2ccc([N+](=O)[O-])cc2)CC1	?	?	1%	?	nt	?
CC(NC(=O)Cc1cccs1)c1ccc2c(c1)OCO2 (centres undefined)	3%	-2%	6%	13	14	?
Cc1ccc(-n2c(C)cc(C(=O)NS(=O)(=O)c3ccc(C)cc3)c2C)cc1	-1%	-9%	4%	?	6	-14%
Cc1ccc(NC(=O)CSc2n[nH]c(-c3ccco3)n2)c(C)c1	-1%	?	1%	nt	nt	nt
CCC(C)NC(C(=O)Nc1ccc(Cl)c([N+](=O)[O-])c1)c1ccccc1 (centres undefined)	?	-6%	1%	23	4	1%
CC1(C)S[C@@H]2[C@H](NC(=O)[C@@H](N)c3ccccc3)C(=O)N2[C@H]1C(=O)O[C@H]1OC(=O)c2ccccc21	2.8µM*	?	2%[17.1 µM]	nt	2[20.6 µM]	?
COc1ccc(-n2c(Cc3cccn3C)nnc2SCC(=O)Nc2ccc(F)cc2F)cc1	10µM*	-2%	3%	6	1	-12%
CC[n+]1c(/C=C/Nc2ccccc2)oc2ccc(OC)cc21	7%	49%[46 µM]	-4%	nt	nt	nt
Cc1ccc(-n2c(Cl)c(Cl)nc(Cl)c2=O)cc1	0.63µM*	?	-2%	?	nt	2.5µM*
O=c1[nH]c(C2CCCN(S(=O)(=O)c3ccc(F)cc3)C2)nc2c1nnn2Cc1ccccc1 (centres undefined)	14µM*	12%	-4%	-18	-3	13µM*
Cn1cc(C(=O)N/N=C/C(Br)=C\c2ccccc2)ccc1=O	?	?	-4%	19	13	-22%
CCOC(=O)C1(CCCc2ccccc2)CCN(C(=O)CCN2CCCCC2=O)CC1	4.5µM*	nt	-1%	nt	nt	nt
Cc1ccc2c(c1)-c1cc(C)nn1C(c1cc(Br)ccc1O)N2 (centres undefined)	nt	nt	nt	nt	4	nt
CC1(C)CC(=O)C(N=Nc2cc(S(=O)(=O)N3CCOCC3)ccc2Cl)=C(O)C1	0.1µM*	nt	nt	nt	nt	nt
COC(=O)c1ccc(N2C(=O)CC(N3CCN(C(=O)c4ccco4)CC3)C2=O)cc1 (centres undefined)	13µM*	-9%	-3%	27	-9	-1%
COc1ccc(CNC(=O)c2ccc(Br)o2)cc1	25µM*	1%	2%[39.9 µM]	33	nt	25µM*
CCn1cc(CCC(=O)O)c(C)n1	6%	14%[46 µM]	0%	nt	nt	nt
O=C1c2ccccc2C(=O)N1c1cccc(-c2nc3ccccc3o2)c1	5%	7%	5%	-89*	?	-7%
CCCCNC(C(=O)Nc1cccc(S(=O)(=O)N2CCOCC2)c1)c1ccccc1 (centres undefined)	13µM*	-19%[46 µM]	4%	nt	nt	nt
CCn1c(C)cc(/C=C2/NC(=O)N(c3ccccc3)C2=O)c1C	13µM*	?	2%	nt	nt	nt
COc1ccc(NC(=O)c2c(NC(=O)COc3ccc(Cl)cc3)sc3c2CCCCC3)cc1	nt	nt	nt	nt	-5	nt
Cc1ccc(OCC(=O)c2cc(C)c(C)cc2C)c([N+](=O)[O-])n1	3.5µM*	5%	-2%	-28	0	-20%
SMILES	ALDH1A1 inh	LMNA splice mod	Luc counter	PNC inhibitor	IMPase cell inh	HPGD block
CC1CCN(C(=O)C2CCN(S(=O)(=O)c3cccc4nonc34)CC2)CC1	?	-1%	-2%	40	6	16µM*
CCN(CC)S(=O)(=O)c1ccc(-c2nnc(SCC(=O)Nc3cc(OC)cc(OC)c3)o2)cc1	13µM*	3%	-2%	-20	1	-9%
CN(C)c1nc(OCCNC(=O)Nc2ccccc2)nc(N2CCCCC2)n1	0.89µM*	nt	-1%	nt	nt	nt
C/C(CCC(=O)OC[C@@H]1O[C@H](C#Cc2ccccc2)C=C[C@@H]1Oc1ccc(C)cc1)=N/O[C@@H](C)CN1CCCc2nc(C)c(C)cc21	-9%[13.5 µM]	nt	nt	nt	nt	nt
Cn1c(-c2ccc3c(c2)OCO3)cnc1NCc1cccc(O)c1	13µM*	6%[46 µM]	1%	nt	nt	nt
CC(C)(C)NC(=O)C(c1cccnc1)N(C(=O)c1ccc(Cl)nc1)C1CCCC1 (centres undefined)	5.6µM*	nt	-2%	nt	nt	nt
COCCNC(=O)c1ccccc1NC(=O)c1ccccc1N(C)S(C)(=O)=O	18%	-9%	-1%	-111*	nt	-3%
O=C(NC(=S)Nc1cc(-c2nc3ccccc3[nH]2)ccc1Cl)c1ccc2c(c1)OCO2	8.9µM*	-12%	-9%	-1	nt	20µM*
CC1CCN(C(=O)c2cc(N3C(=O)C4C5CCC(C5)C4C3=O)ccc2Cl)CC1 (centres undefined)	0%	nt	0%	nt	nt	nt
COc1cc(C(=S)N2CCOCC2)ccc1OS(=O)(=O)c1ccccc1[N+](=O)[O-]	?	?	-3%	25	nt	?
Cn1c(N)c(C(=O)COC(=O)c2cc(C3CC3)nc3ccccc23)c(=O)n(C)c1=O	0%	-11%	-2%	51	nt	-2%
CCOC(=O)c1cc(-c2ccccc2)sc1NC(=O)CC	?	?	2%	-16	-4	?
CCOc1ccc(-c2nc(CSc3nnc(N)s3)cs2)cc1	-5%	-9%	14%	-18	11	-20%
Cc1ccc(C(=O)Nc2ccccc2C(=O)O)cc1NC(=O)COc1c(C)cccc1C	8.9µM*	10%[46 µM]	0%	nt	nt	nt
Cc1ccc(S(=O)(=O)c2cc(OC(=O)c3ccco3)ccc2OC(=O)c2ccco2)cc1	0%	-14%	-1%	48	nt	-15%
O=C(NCc1ccccc1Cl)c1ccc2oc(=O)n(Cc3ccccc3)c2c1	nt	7%[46 µM]	nt	nt	nt	nt
O=C(NCc1ccco1)c1ccc(C(F)(F)F)cc1	4%	-14%[46 µM]	2%	nt	nt	nt
Cc1cc(C)c(O)c(Cc2cccc(Cc3cc(C)cc(C)c3O)c2O)c1	1%[13.5 µM]	nt	-4%[7.66 µM]	nt	nt	-6%
Cc1ccc(C(=O)CSc2nc(-c3ccccc3)nc3c2CCCC3)cc1	nt	nt	nt	nt	-3	nt
[O-]/C(=C(\C(=S)NCCN1CCOCC1)[n+]1ccccc1)c1ccc(Cl)s1	10µM*	?	-6%	nt	nt	nt
